# Laboratory results from PubChem BioAssay (Tox21).
# Where “and” joins values, the source holds several entries; their conditions need not be identical. Equal values may be shown once. Results filed as inconclusive are left out. Calls of active or inactive are those of the source. Calls follow the shape of the full dose curve.
# Biological target: Acetylcholinesterase (Homo sapiens) (UniProt P22303)
# Assay: Acetylcholinesterase (AChE) small molecule antagonists: enzyme-based qHTS assay (AID 1347397); also: nearly all actives have a fitted effect of over 55% in size
# Conditions: Potency: AChE enzyme activity inhibition; outcome: AChE enzyme activity inhibition; series mostly up to 115 µM; activity change, negative = inhibition: at the top concentration
# In short: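 Recombinant human AChE (50 mU/mL) preincubated with compound 30 min at room temperature; acetylthiocholine plus DTNB then added, and thiocholine formation read colorimetrically after 10 min at room temperature. DMSO served as vehicle control.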
# % is scaled to controls: 0 for no effect and ±100 for the full control effect.
# Chain of Acetylcholinesterase (Homo sapiens) (P22303 whole entry, looked up): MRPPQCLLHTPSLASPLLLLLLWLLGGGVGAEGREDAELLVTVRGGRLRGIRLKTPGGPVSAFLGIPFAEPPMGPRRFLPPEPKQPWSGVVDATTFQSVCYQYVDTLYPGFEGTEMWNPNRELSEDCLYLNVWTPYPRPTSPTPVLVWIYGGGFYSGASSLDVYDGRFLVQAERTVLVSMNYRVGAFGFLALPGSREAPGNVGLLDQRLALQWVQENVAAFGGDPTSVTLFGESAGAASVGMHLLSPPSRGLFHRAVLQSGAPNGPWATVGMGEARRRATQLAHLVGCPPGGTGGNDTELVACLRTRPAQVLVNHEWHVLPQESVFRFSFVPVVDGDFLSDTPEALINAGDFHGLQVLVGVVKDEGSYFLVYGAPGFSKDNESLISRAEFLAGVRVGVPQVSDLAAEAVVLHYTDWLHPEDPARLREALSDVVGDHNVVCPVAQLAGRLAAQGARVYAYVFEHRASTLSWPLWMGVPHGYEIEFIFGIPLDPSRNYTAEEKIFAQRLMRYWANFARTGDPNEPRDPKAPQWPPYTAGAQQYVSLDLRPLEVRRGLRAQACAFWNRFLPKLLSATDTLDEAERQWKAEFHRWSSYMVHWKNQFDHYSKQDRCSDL
row,Compound,"activity change, negative = inhibition"
1,CC(=O)O[C@@H]1C[C@@H]2CC[C@@]1(C)C2(C)C,-0.136% (inactive)
2,Cc1ccc(OC(=O)c2ccccc2O)cc1,-0.0182% (inactive)
3,O=Cc1ccc(F)c(Br)c1,-1.42% (inactive)
4,CC(C)(C)C1(CCc2ccc(Cl)cc2)CO1 (centres undefined),-0.258% (inactive)
5,CCC1(C)NC(=O)NC1=O (centres undefined),0.0568% (inactive)
6,Cc1cccn2c(=O)c(-c3nnn[nH]3)cnc12,-2.02% [at 23.6 µM] (inactive)
7,CCCN(CCC)c1c([N+](=O)[O-])cc(C(F)(F)F)c(N)c1[N+](=O)[O-],0.0249% (inactive)
8,O=C(Nc1cccc([N+](=O)[O-])c1)c1cc2ccccc2cc1O,-12% (inactive)
9,c1ccc(CCCc2ccccn2)cc1,1.16% (inactive)
10,CCCCCCCCOC(=O)CCCCCCCCC(=O)OCCCCCCCC,0.523% (inactive)
11,NCC1(Cc2noc(=O)[nH]2)CCCCC1,-0.426% (inactive)
12,COCCOC(=O)C1=C(C)NC(C)=C(C(=O)OC/C=C/c2ccccc2)C1c1cccc([N+](=O)[O-])c1 (centres undefined),1.49% [at 53 µM] (inactive)
13,[O]=[Mo](=[O])=[O],0.153% [at 23.6 µM] (inactive)
14,O=C(O)c1c(O)c(-c2ccccc2)nc2ccccc12,-0.945% [at 53 µM] (inactive)
15,CCN(CC)c1cccc(C)c1,0.273% (inactive)
16,Clc1cc(Cl)c(Cl)nc1Cl,0.818% (inactive)

# Biological target: Acetylcholinesterase (Homo sapiens) (UniProt P22303)
# Assay: Acetylcholinesterase (AChE) small molecule antagonists: fluorescence cell-based qHTS assay (AID 1347398); also: nearly all actives have a fitted effect of over 50% in size; also: potency is read from the fitted curve at half-maximal effect
# Conditions: SH-SY5Y cells; Potency: AChE activity; outcome: AChE activity; series mostly up to 115 µM; activity change, negative = inhibition: at the top concentration
# In short: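 SH-SY5Y cells (2000/well), attached overnight, incubated with compound 30 min at 37 C. Acetylthiocholine plus Thiolite Green then added for 40 min at room temperature. Thiocholine fluorescence (Ex/Em 490/520 nm) reports cellular AChE activity.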
Compound,"activity change, negative = inhibition",Potency
C=C(C)C(=O)OCCOCC,0.0342% (inactive),–
CCCCCCCCCCCCCC(=O)OCC(O)CO (centres undefined),-12.6% (inactive),–
O=C[C@H](O)[C@@H](O)[C@H](O)[C@H](O)CO,6.74% (inactive),–
NC1CCN(c2nc3c(cc2F)c(=O)c(C(=O)O)cn3-c2ccc(F)cc2F)C1 (centres undefined),0.137% [at 53.7 µM] (inactive),–
CCN(CC)CCCC(C)Nc1ccnc2cc(Cl)ccc12 (centres undefined),–,3.79 µM (active)
C=CCON/C(CCC)=C1\C(=O)CC(C)(C)C(C(=O)OC)=C1O,4.48% (inactive),–
CCCCN,1.48% [at 53.7 µM] (inactive),–
CN1CCCC(n2nc(Cc3ccc(Cl)cc3)c3ccccc3c2=O)CC1 (centres undefined),–,13.8 µM (active)
CNC(=S)NC,4.88% (inactive),–
COC(=O)CCSCCC(=O)OC,-1.79% (inactive),–
CCCCCOC(=O)CCCC,4.16% (inactive),–
CCOC(=O)[C@@](C)(N)Cc1ccc(O)c(O)c1,0.253% [at 53.7 µM] (inactive),–
Cc1cnc(NS(=O)(=O)c2ccc(N)cc2)nc1,16.1% [at 53.7 µM] (inactive),–
CCCCOc1ccc(CC(=O)NO)cc1,109% [at 53.7 µM] (inactive),–
C=CCCCCCCCCCCC,5.55% [at 10.5 µM] (inactive),–
Clc1cc(Cl)c2c(c1)N=C1CCCCCN1C2,–,0.617 µM (active)
CC(=O)C1CCCCC1=O (centres undefined),-2.25% (inactive),–
Cc1cccc(N(C)C(=S)Oc2ccc3c(c2)CCC3)c1,0.687% [at 53.7 µM] (inactive),–
COc1ccccc1NC(=O)c1cc2ccccc2cc1O,-12.5% (inactive),–
CC(C)(C)c1ccc(OCC2CO2)cc1 (centres undefined),-1.81% (inactive),–

Compound,"activity change, negative = inhibition",Potency
O=C(Nc1ccc(Cl)cc1)Nc1ccc(Cl)c(C(F)(F)F)c1,2.67% [at 53.7 µM] (inactive),–
CCC(C)(C)C1CCC(=O)CC1,1.24% (inactive),–
COC(=O)[C@]1(C)CCC[C@@]2(C)[C@H]1CC=C1C=C(C(C)C)CC[C@@H]12,-0.893% (inactive),–
CC(=O)O[C@@H]1C[C@@H]2CC[C@@]1(C)C2(C)C,1.63% (inactive),–
Cc1ccc(OC(=O)c2ccccc2O)cc1,-1.09% (inactive),–
O=Cc1ccc(F)c(Br)c1,7.96% (inactive),–
CC(C)(C)C1(CCc2ccc(Cl)cc2)CO1 (centres undefined),4.44% (inactive),–
CCC1(C)NC(=O)NC1=O (centres undefined),-0.335% (inactive),–
Cc1cccn2c(=O)c(-c3nnn[nH]3)cnc12,-17.5% [at 23.8 µM] (inactive),–
CCCN(CCC)c1c([N+](=O)[O-])cc(C(F)(F)F)c(N)c1[N+](=O)[O-],-0.623% (inactive),–
O=C(Nc1cccc([N+](=O)[O-])c1)c1cc2ccccc2cc1O,6.91% (inactive),–
c1ccc(CCCc2ccccn2)cc1,-3.72% (inactive),–
CCCCCCCCOC(=O)CCCCCCCCC(=O)OCCCCCCCC,3.48% (inactive),–
NCC1(Cc2noc(=O)[nH]2)CCCCC1,-17.3% (inactive),–
COCCOC(=O)C1=C(C)NC(C)=C(C(=O)OC/C=C/c2ccccc2)C1c1cccc([N+](=O)[O-])c1 (centres undefined),-2.14% [at 53.7 µM] (inactive),–
[O]=[Mo](=[O])=[O],0.826% [at 23.8 µM] (inactive),–
O=C(O)c1c(O)c(-c2ccccc2)nc2ccccc12,0.181% [at 53.7 µM] (inactive),–
CCN(CC)c1cccc(C)c1,1.09% (inactive),–
Clc1cc(Cl)c(Cl)nc1Cl,0.411% (inactive),–

# Biological target: Acetylcholinesterase (Homo sapiens) (UniProt P22303)
# Assay: Acetylcholinesterase (AChE) small molecule antagonists: enzyme-based qHTS assay with human liver microsomes (AID 1347399); also: nearly all actives have a fitted effect of over 60% in size; also: potency is read from the fitted curve at half-maximal effect
# Conditions: Potency: qHTS inhibition; outcome: qHTS inhibition; series mostly up to 115 µM; activity change, negative = inhibition: at the top concentration
# In short: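 Recombinant human AChE (50 mU/mL in the enzyme mix) and human liver microsomes (0.25 mg/mL final) were preincubated with compound and NADPH (0.25 mg/mL final) for 30 min at 37 C. Acetylthiocholine/DTNB was then added; thiocholine was read colorimetrically after 10 min at room temperature.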
Compound,"activity change, negative = inhibition",Potency
C=C(C)C(=O)OCCOCC,-0.647% (inactive),–
CCCCCCCCCCCCCC(=O)OCC(O)CO (centres undefined),-0.475% (inactive),–
O=C[C@H](O)[C@@H](O)[C@H](O)[C@H](O)CO,0.515% (inactive),–
NC1CCN(c2nc3c(cc2F)c(=O)c(C(=O)O)cn3-c2ccc(F)cc2F)C1 (centres undefined),2.29% [at 53 µM] (inactive),–
CCN(CC)CCCC(C)Nc1ccnc2cc(Cl)ccc12 (centres undefined),-0.628% [at 10.5 µM] (inactive) and -0.0844% [at 23.6 µM] (inactive),–
C=CCON/C(CCC)=C1\C(=O)CC(C)(C)C(C(=O)OC)=C1O,0.535% (inactive),–
CCCCN,0.108% [at 53 µM] (inactive),–
CN1CCCC(n2nc(Cc3ccc(Cl)cc3)c3ccccc3c2=O)CC1 (centres undefined),-4.97% [at 53 µM] (inactive),–
CNC(=S)NC,-1.67% (inactive),–
COC(=O)CCSCCC(=O)OC,0.477% (inactive),–
CCCCCOC(=O)CCCC,0.492% (inactive),–
CCOC(=O)[C@@](C)(N)Cc1ccc(O)c(O)c1,-5.81% [at 53 µM] (inactive),–
Cc1cnc(NS(=O)(=O)c2ccc(N)cc2)nc1,0.144% [at 53 µM] (inactive),–
CCCCOc1ccc(CC(=O)NO)cc1,-0.632% [at 53 µM] (inactive),–
C=CCCCCCCCCCCC,0.324% [at 10.5 µM] (inactive),–
Clc1cc(Cl)c2c(c1)N=C1CCCCCN1C2,–,3.89 µM (active)
CC(=O)C1CCCCC1=O (centres undefined),-0.807% (inactive),–
Cc1cccc(N(C)C(=S)Oc2ccc3c(c2)CCC3)c1,-4.91% [at 53 µM] (inactive),–
COc1ccccc1NC(=O)c1cc2ccccc2cc1O,2% (inactive),–
CC(C)(C)c1ccc(OCC2CO2)cc1 (centres undefined),-2.42% (inactive),–

Compound,"activity change, negative = inhibition",Potency
O=C(Nc1ccc(Cl)cc1)Nc1ccc(Cl)c(C(F)(F)F)c1,1.87% [at 53 µM] (inactive),–
CCC(C)(C)C1CCC(=O)CC1,-1.48% (inactive),–
COC(=O)[C@]1(C)CCC[C@@]2(C)[C@H]1CC=C1C=C(C(C)C)CC[C@@H]12,1.12% (inactive),–
CC(=O)O[C@@H]1C[C@@H]2CC[C@@]1(C)C2(C)C,0.482% (inactive),–
Cc1ccc(OC(=O)c2ccccc2O)cc1,35.1% (inactive),–
O=Cc1ccc(F)c(Br)c1,-0.153% (inactive),–
CC(C)(C)C1(CCc2ccc(Cl)cc2)CO1 (centres undefined),0.0066% (inactive),–
CCC1(C)NC(=O)NC1=O (centres undefined),0.917% (inactive),–
Cc1cccn2c(=O)c(-c3nnn[nH]3)cnc12,-5.01% [at 23.6 µM] (inactive),–
CCCN(CCC)c1c([N+](=O)[O-])cc(C(F)(F)F)c(N)c1[N+](=O)[O-],13.9% (inactive),–
O=C(Nc1cccc([N+](=O)[O-])c1)c1cc2ccccc2cc1O,0.306% (inactive),–
c1ccc(CCCc2ccccn2)cc1,-0.246% (inactive),–
CCCCCCCCOC(=O)CCCCCCCCC(=O)OCCCCCCCC,-0.123% (inactive),–
NCC1(Cc2noc(=O)[nH]2)CCCCC1,0.0959% (inactive),–
COCCOC(=O)C1=C(C)NC(C)=C(C(=O)OC/C=C/c2ccccc2)C1c1cccc([N+](=O)[O-])c1 (centres undefined),-0.0718% [at 53 µM] (inactive),–
[O]=[Mo](=[O])=[O],0.081% [at 23.6 µM] (inactive),–
O=C(O)c1c(O)c(-c2ccccc2)nc2ccccc12,0.443% [at 53 µM] (inactive),–
CCN(CC)c1cccc(C)c1,-0.486% (inactive),–
Clc1cc(Cl)c(Cl)nc1Cl,1.71% (inactive),–
